Test results reported in the supplement of paper PMC6555819.

How the values were obtained:
Assay in all cases: PBM binding z-score (relative to random genomic background probes); higher = stronger binding; sequences stand for … in GC…GCGATTGACAGCGTAGAATGAAGG
[1] = test system: FXR:RXRa (NR concentration 270 nM, RXRa partner concentration 90 nM)
In short: (§1)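 Scanned fluorescence from custom Agilent 4×180K protein-binding microarrays was regression-normalized. Binding z-scores use random background probes as reference. Ligand-free nuclear receptor dimers were incubated on the arrays for 1 h and detected with antibodies against each partner (one per run).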

[2] = test system: LXRa:RXRa (NR concentration 270 nM, RXRa partner concentration 90 nM)
In short: as §1

[3] = test system: LXRa homodimer (NR concentration 270 nM)
In short: as §1

[4] = test system: LXRb:RXRa (NR concentration 270 nM, RXRa partner concentration 90 nM)
In short: as §1

[5] = test system: LXRb homodimer (NR concentration 270 nM)
In short: as §1

[6] = test system: PPARa:RXRa (NR concentration 270 nM, RXRa partner concentration 90 nM)
In short: as §1

[7] = test system: PPARg:RXRa (NR concentration 180 nM, RXRa partner concentration 90 nM)
In short: as §1

[8] = test system: PPARg:RXRa 270nM:90nM, anti-RXR (NR concentration 270 nM, RXRa partner concentration 90 nM)
In short: as §1

[9] = test system: PPARg:RXRa 30nM:10nM, anti-RXR (NR concentration 30 nM, RXRa partner concentration 10 nM)
In short: as §1

[10] = test system: PPARg:RXRa 90nM:30nM, anti-RXR (NR concentration 90 nM, RXRa partner concentration 30 nM)
In short: as §1

[11] = test system: PPARg:RXRa DBDmut IVT, anti-RXR (DBD mutation: RXRa K156A/R161A, NR concentration 270 nM, RXRa partner concentration 90 nM)
In short: as §1

[12] = test system: PPARg:RXRa IVT, anti-PPARg (NR concentration 270 nM, RXRa partner concentration 90 nM)
In short: as §1

[13] = test system: PPARg DBDmut:RXRa IVT, anti-PPARg (DBD mutation: PPARg1 K132A/R137A, NR concentration 270 nM, RXRa partner concentration 90 nM)
In short: as §1

[14] = test system: PPARg DBDmut IVT, anti-PPARg (DBD mutation: PPARg1 K132A/R137A, NR concentration 270 nM)
In short: as §1

[15] = test system: PPARg homodimer (NR concentration 180 nM)
In short: as §1

[16] = test system: PXR:RXRa (NR concentration 270 nM, RXRa partner concentration 90 nM)
In short: as §1

[17] = test system: PXR homodimer (NR concentration 270 nM)
In short: as §1

[18] = test system: RARa:RXR (NR concentration 270 nM, RXRa partner concentration 90 nM)
In short: as §1

[19] = test system: RARa homodimer (NR concentration 270 nM)
In short: as §1

[20] = test system: RARb:RXRa (NR concentration 270 nM, RXRa partner concentration 90 nM)
In short: as §1

Row | Sequence | PBM binding z-score [1] | PBM binding z-score [2] | PBM binding z-score [3] | PBM binding z-score [4] | PBM binding z-score [5] | PBM binding z-score [6] | PBM binding z-score [7] | PBM binding z-score [8] | PBM binding z-score [9] | PBM binding z-score [10] | PBM binding z-score [11] | PBM binding z-score [12] | PBM binding z-score [13] | PBM binding z-score [14] | PBM binding z-score [15] | PBM binding z-score [16] | PBM binding z-score [17] | PBM binding z-score [18] | PBM binding z-score [19] | PBM binding z-score [20]
1 | AGTCAAAGTTCATCTAGGTAACGTATGATATGCT | 6.72 | 5.89 | 5.49 | 3.77 | 1.5 | 4.97 | 6.95 | 6.52 | 3.52 | 5.74 | 0.872 | 3.88 | 1.48 | 1.76 | 2.9 | 5.12 | 7.63 | 3.93 | 1.68 | 4.95
2 | CCTACTGGGCCAAGGTCCTTGATCAGTCAAAGCA | -2.77 | -0.638 | -0.83 | -0.659 | -1.31 | 0.607 | 0.83 | 1.73 | -0.152 | 0.845 | 3.51 | 3.4 | -1.28 | -1.15 | -0.287 | -0.74 | -0.766 | -0.787 | -1.65 | 0.256
3 | AGAACGAGGGCAATGAGTTGAGAGCACGGGTGGC | 0.342 | -0.0458 | -0.343 | -0.251 | -0.332 | 1.42 | 1.39 | 1.17 | -0.064 | 0.763 | 2.9 | 2.73 | 0.608 | -0.139 | 0.0206 | 1.04 | 1.92 | 0.292 | -0.276 | 2.05
4 | CCAACTAGGTCAAAGGTCAAAGTCGAGCCAACCA | 8.45 | 7.12 | 5.59 | 7.28 | 3.01 | 7.64 | 13.6 | 10.9 | 13.2 | 12.7 | 8.37 | 8.87 | 4.39 | 5.12 | 5.23 | 7.1 | 1.86 | 8.64 | 3.1 | 5.72
5 | GCTCGGAGGTCAAGGTCAGAGCTTTGTCCGTAGA | 7.3 | 5.97 | 1.81 | 4.82 | 1.33 | 5.76 | 6.41 | 6.35 | 2.69 | 5.23 | 3.94 | 4.68 | -0.342 | -0.512 | 4.12 | 5.61 | 1.32 | 6.17 | 2.29 | 5.37
6 | ACTATTAGTTGAGCCGAGGGCAACCGATAGGTTG | 0.981 | 0.0811 | -0.117 | -0.118 | 0.161 | 0.302 | 0.401 | -0.167 | -0.144 | -0.0304 | -0.387 | 0.273 | 0.194 | -0.123 | -0.122 | 1.43 | 0.308 | 0.433 | 0.387 | 1.21
7 | CGAACTAGGTCAGAACAGGAGAGTGAAGGATGAT | 0.927 | 0.589 | -0.174 | 0.371 | -0.252 | 3.11 | 5.25 | 4.6 | 1.34 | 3.7 | 7.25 | 7.15 | 1.13 | 1.4 | 0.511 | 0.126 | -0.235 | 0.576 | 0.206 | 2.94
8 | CAAACTAGGTCACGAATGGTCAAAGTCGAATGAC | 4.48 | 5.29 | 0.845 | 3.46 | 0.546 | 5.82 | 9.24 | 7.45 | 5.7 | 7.36 | 8.28 | 9.26 | 2.84 | 3.79 | 2.55 | 2.47 | 0.0543 | 3.22 | 0.681 | 4.62
9 | TCATATAGTTAATACAGGTGAAAGTCGGCATCTA | 1.36 | 1.88 | 0.641 | 1.3 | 0.448 | 1.8 | 1.13 | 2.41 | 4.54 | 3.7 | 2.82 | 1.74 | 1.53 | 1.48 | 1.32 | 1.05 | 0.721 | 1.59 | 2.34 | 0.914
10 | CAAACTAGGTCGAAGGTCAAAGTCGAGCCAACCA | 5.22 | 4.73 | 2.22 | 4.63 | 0.602 | 6.98 | 12.4 | 10.2 | 10.9 | 12.7 | 6.36 | 7.65 | 2.75 | 1.51 | 3.56 | 4.98 | 1.03 | 6.95 | 1.29 | 4.16
11 | AATACAGGGTCATCGTAGGCAAGAGTACGCACAG | 7.68 | 6.03 | 2.1 | 4.59 | 1.4 | 5.83 | 7 | 6.27 | 3.31 | 4.97 | 2.91 | 4.3 | 1.57 | 1.49 | 4.01 | 4.55 | 0.721 | 5.8 | 1.82 | 4.46
12 | CCTATTAGTTGACCATCAGGGCAACCGAAGCTCG | 0.442 | 0.292 | 0.822 | 0.105 | 0.434 | 0.136 | 0.185 | 0.164 | -0.404 | 0.121 | 0.536 | 0.814 | 0.556 | 0.943 | 1.44 | 0.0854 | 0.589 | 0.0403 | 1.51 | 1.07
13 | ACCTCTAGGTAAGACTCAGTTCAGTGAAGAACGC | -0.0705 | -0.143 | -0.072 | -0.301 | 0.0183 | -0.0817 | 0.0418 | 0.031 | -0.00405 | -0.257 | 1.32 | 0.243 | -0.124 | -0.421 | 0.121 | 0.405 | 0.515 | 0.112 | -0.37 | -0.0918
14 | AATACAGAGTCATCGTAGGCCAGAGTACGCACAG | 0.102 | 0.331 | -0.311 | -0.227 | -0.569 | -0.149 | 0.955 | 0.273 | -0.0148 | 0.175 | 0.0374 | 0.268 | 0.399 | 0.579 | -0.714 | -0.113 | -0.387 | -0.0799 | 0.026 | 0.17
